Screens from PubChem BioAssay.
CHO-K1 Ca antag – counter-screen for M1 antagonists: effect in parental CHO-K1 cells; 360,000 compounds, 0.6% hits; inhibition, % at 3 µM; ATP-induced calcium, Fluo-8 fluorescence; AID 602250;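 active = inhibition above a per-plate cutoff, the plate's mean sample inhibition plus 3 SD, cut at about 24% in these data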
M4 PAM – positive allosteric modulators of human muscarinic M4 receptor; P08173; CHO-K1 hM4/Gqi5, Fluo-8 calcium fluorescence, ACh EC20; 0% = ACh EC20, 100% = maximal ACh; activation, % at 3 µM; 360,000 compounds, 0.4% hits;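 active = activation above its plate's cutoff, the mean activation of sample wells plus 3 SD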
Target sequence (P08173 whole entry, looked up): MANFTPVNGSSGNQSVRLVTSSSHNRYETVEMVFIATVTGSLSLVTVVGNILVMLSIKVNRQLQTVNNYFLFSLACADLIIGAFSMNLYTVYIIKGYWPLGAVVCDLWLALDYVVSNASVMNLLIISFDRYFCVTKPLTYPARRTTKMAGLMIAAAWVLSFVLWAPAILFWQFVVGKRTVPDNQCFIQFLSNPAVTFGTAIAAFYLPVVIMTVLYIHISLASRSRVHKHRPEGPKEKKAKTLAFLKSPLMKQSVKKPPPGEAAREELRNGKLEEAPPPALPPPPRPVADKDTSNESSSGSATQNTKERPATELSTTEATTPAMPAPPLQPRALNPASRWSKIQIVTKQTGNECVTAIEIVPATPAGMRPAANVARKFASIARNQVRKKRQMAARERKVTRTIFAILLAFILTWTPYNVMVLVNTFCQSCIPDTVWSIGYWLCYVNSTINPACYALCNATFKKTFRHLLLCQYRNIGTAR
CHRM4 antagonist – antagonists of human muscarinic M4 receptor (CHRM4); P08173; CHO-hM4 cells, ACh EC80, Fluo-8 calcium fluorescence; inhibition, % at 3 µM; 360,000 compounds, 0.73% hits;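 active = inhibition above its plate's cutoff, the mean inhibition of sample wells plus 3 SD, cut at about 27% in these data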
M1 ag parental – M1 agonist counterscreen hit in parental CHO-K1 cells; activation, % at 3 µM; Fluo-8 calcium fluorescence; scaled to maximal ATP response, vehicle zero; 360,000 compounds, 0.48% hits; in the data active = activation above about 15%;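 note: untransfected CHO-K1 host cells lacking M1 receptor as counterscreen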
CHO-K1 Ca PAM – counter-screen for M1 PAMs: effect in parental CHO-K1 cells. ATP EC20, Fluo-8 calcium fluorescence; 0% at ATP EC20, 100% at ATP max. 360,000 compounds, 0.02% hits. activation, % at 3 µM. AID 602247;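 active = activation above the run cutoff, the mean activation of all test compounds plus 3 SD, cut at about 40% in these data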;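 note: peak over basal fluorescence ratio in a 140 s read after ATP addition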
M4 ag – CHRM4 agonism in calcium assay. P08173. CHO-K1 hM4/Gqi5, Fluo-8 calcium fluorescence; vehicle 0%, full acetylcholine response 100%. activation, % at 3 µM. 360,000 compounds, 0.14% hits. AID 624127;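 active = activation above the run mean over all test wells plus 3 SD, cut at about 32% in these data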;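 note: peak over basal fluorescence ratio per well then scaled between controls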
Of the large screens only hits and unclear results are named; the others gave an inactive call. Most compounds without a hit are left out; they make up all but 2% or so of the library.

COC(=O)c1ccc(/C=C/C(=O)OCC(=O)Nc2sccc2C(N)=O)cc1	CHRM4 antagonist 45, M1 ag parental 16
CCc1nnc(NC(=O)c2ccc(S(=O)(=O)N(C)Cc3ccccc3)cc2)o1	M4 PAM 16
CN1C(=O)c2cccc3c(N(C)C)ccc(c23)C1=O	M1 ag parental 23
CCc1nnc(NS(=O)(=O)c2ccc(NC(=S)NC(=O)/C=C/c3ccccc3)cc2)s1	none
CCN(CC)c1ccc(C=Nc2ccc(C)cc2C)c(O)c1	none
Cc1noc(C)c1COc1ccc(C(=O)OC(C)C(=O)Nc2ccc(S(=O)(=O)N3CCOCC3)cc2)cc1 (stereo not drawn)	M1 ag parental 17.5
COc1cc2ncnc(NCc3cccs3)c2cc1OC	none
CC1(C)C2CC=C(/C=N/NC(=S)Nc3cccnc3)C1C2 (stereo not drawn)	M1 ag parental 16.1
CC1CCCN(CCOCCOc2ccc(Cl)cc2Br)C1 (stereo not drawn)	none
CC(=O)c1ccc(NS(=O)(=O)c2ccc([N+](=O)[O-])cc2)cc1	none
COc1cc2ncnc(NCCc3ccccc3)c2cc1OC	none
COc1ccc(C(C)NC(=O)Cc2ccc(Br)cc2)cc1 (stereo not drawn)	M4 ag 37.3
O=C(CC1(O)CCCCC1)OC1CCCC1	none
CCSc1cc(C)nc2c(-c3ccc(Cl)cc3)c(C)nn12	none
CCN(C(=O)c1ccc(Cl)cc1[N+](=O)[O-])c1ccccc1C	none
CCN(C[C@H]1N[C@@](Cc2ccccc2)(C(=O)OC)[C@H]2C(=O)N(Cc3ccccc3)C(=O)[C@@H]12)C(=O)Nc1ccc(C(F)(F)F)cc1	CHO-K1 Ca antag 31
CCCc1cc(=O)oc2cc(OC(C)C(=O)NCC3CCC(C(=O)O)CC3)ccc12 (stereo not drawn)	CHO-K1 Ca antag 26.6
COc1cc(C(=O)Oc2c(CN3CCOCC3)cc(Cl)c3cccnc23)cc(OC)c1OC	none
CN(CC(CC(=O)Nc1nncs1)c1ccccc1)S(=O)(=O)c1ccccc1 (stereo not drawn)	none
CCc1c(-c2cccc(OC)c2)ncn1Cc1cccc(-c2ccccc2)c1	CHRM4 antagonist 34 (no result: CHO-K1 Ca antag, M1 ag parental, CHO-K1 Ca PAM)
O=C(NCCCN1CCCCCC1)C1CCCN(S(=O)(=O)c2cccc3nsnc23)C1 (stereo not drawn)	none
Cc1cccc(C)c1NC(=O)CN(C)C(=O)c1ccc(OCc2ccccc2)cc1	M4 PAM 16
Cc1cc(C)nc(NCCO)n1	none
CC(=O)N1CCCC(c2cc(C(=O)Nc3ccccc3)no2)C1 (stereo not drawn)	CHO-K1 Ca antag 34
Cc1[nH]c2ccccc2c1C(=O)COC(=O)Cn1cnc2ccccc21	none
COc1ccc(NC(=O)c2ccccc2Oc2ccccc2)c(OC)c1	none
COC(=O)CN1C(=O)Nc2ccc(Br)cc2C1c1ccccc1 (stereo not drawn)	none
O=C(NNC(=S)NC(=O)C12CC3CC(CC(C3)C1)C2)c1ccncc1	M1 ag parental 46, M4 ag 76
Cc1ccc(-c2csc(N=C(N)N)n2)cc1	none
COc1cc(C(=O)O/N=C2\C=CC(=O)C=C2C)cc(OC)c1OC	none
COC(=O)c1ccc(C(=O)OC)c(NC(=O)COC(=O)C23CC4CC(CC(O)(C4)C2)C3)c1	CHO-K1 Ca antag 33
CC(C)[C@H](NC(=O)c1c(F)cccc1F)C(=O)Nc1cccc(Br)c1	M1 ag parental 19.1
Cc1cccc(OCc2n(CC(=O)OC3CC(C)CCC3C(C)C)c3ccccc3[n+]2C)c1 (stereo not drawn)	CHRM4 antagonist 39
COc1ccccc1NC(=O)c1cccnc1	none
O=C(O)CCC(=O)N1c2ccccc2NC2=C(C(=O)CC(c3ccc(F)cc3)C2)C1c1ccc([N+](=O)[O-])o1 (stereo not drawn)	CHO-K1 Ca antag 25
COc1ccc(C2c3[nH]c4ccccc4c3CCN2C(=O)c2cn3ccccc3n2)c(F)c1 (stereo not drawn)	CHO-K1 Ca antag 27.4
Nc1ccc2ccccc2c1[N+](=O)[O-]	none
Cc1cc(NC(=O)CSc2cc(Cl)ccc2Cl)n(-c2ccccc2)n1	CHO-K1 Ca antag 25
O=C(COC(=O)c1ccc2c(c1)OCCO2)Nc1ccc(F)cc1	none
O=C(NCCC1CCCCN1S(=O)(=O)c1ccccc1)C(=O)NCCN1CCOCC1 (stereo not drawn)	none
Cc1cc(N2CCCC2)nc2ccccc12	none
S=C(NCc1ccccc1)NC1CCCc2ccccc21 (stereo not drawn)	none
Cc1cccc(C)c1NC(=O)CN(C)C(=O)C1CCCCC1	none
C/C(=N\Nc1c(F)c(F)c(Br)c(F)c1F)c1ccncc1	M4 PAM 14.7
COc1ccc(Cc2nnc(NC(=O)Nc3ccc(C)cc3)s2)cc1OC	none
COC(=O)c1ccc(CN2CCC(CO)(CCOc3ccccc3)CC2)cc1	CHRM4 antagonist 48
O=C(Nc1ccccc1)NC1CC2CCC(C1)N2Cc1nnnn1Cc1ccc2c(c1)OCO2 (stereo not drawn)	none
COc1cc(C(=O)Nc2cccc(-n3cnnn3)c2)cc(OC)c1OC	none
COC(=O)CCCCCCCCCC[N+]1(C)CCCCC1	CHRM4 antagonist 31
CC(C)(C)C(=O)NC1CCN(S(C)(=O)=O)CC1	none
COc1ccc(CSCCc2n[nH]c(=S)n2-c2ccccc2)cc1	CHRM4 antagonist 48
COc1ccc(CN2C[C@H](C)[C@@H](CC(=O)NCc3ccccc3)C2=O)cc1	none
O=C1c2ccccc2NC(c2ccccc2O)N1O (stereo not drawn)	none
O=C(CN1C(=O)CCSc2ccc(S(=O)(=O)N3CCOCC3)cc21)Nc1ccccc1Cl	none
C/C(=N/NC(=O)CNC(=O)c1ccccc1)c1ccc(C)cc1	none
C/C(=C/c1ccccc1)C(=O)N1CCN(c2ccc(F)cc2)CC1	M1 ag parental 15.7
CC[C@H](C)Cc1cn([C@@H](CCCCNC(=O)OC(C)(C)C)C(=O)NCCCCCCCCCCC(=O)N2CCN(C(=O)OC(C)(C)C)CC2)nn1	CHRM4 antagonist 28
COc1cc2c(cc1OC)-c1nnc(C)n1C1(CCCC1)C2	CHO-K1 Ca antag 27
Cc1sc2nc(C3CC3)nc(N3CCN(C(=O)c4ccccc4F)CC3)c2c1C	none
CC1=NNC(=O)C1C(c1cccc(O)c1)C(C#N)C#N (stereo not drawn)	CHO-K1 Ca antag 29
CN(C)S(=O)(=O)c1ccc(-c2csc(N/N=C/c3ccc(O)cc3)n2)cc1	CHRM4 antagonist 28.8
O=C(O)/C=C\c1cn(-c2ccccc2)nc1-c1cc2ccccc2o1	none
COc1ccc(N2C(=O)CC(N3CCC(O)(c4cccc(C(F)(F)F)c4)CC3)C2=O)cc1 (stereo not drawn)	none
COc1ccc(CN(C)C(C)C(=O)Nc2ccc(S(=O)(=O)N3CCCCC3)cc2)c(OC)c1 (stereo not drawn)	CHRM4 antagonist 26.5
O=C1Nc2ccc(Cl)cc2C(C#CC2CC2)(C(F)(F)F)O1 (stereo not drawn)	CHRM4 antagonist 32
CC1=CCC(C(=O)N/N=C/c2cccs2)C(c2ccc(F)cc2)C1 (stereo not drawn)	CHO-K1 Ca PAM 48
COc1ccc(C2CC(=O)C3=C(C2)Nc2ccccc2N(C(=O)CCC(=O)O)C3c2ccc(F)cc2)cc1 (stereo not drawn)	none
